# Data published in PubChem BioAssay (EPA / NIEHS).
# The source made the active and inactive calls. Rule for the calls: active = hit-call score of the fitted dose curve at least 0.9, where 1 is the maximum; inactive = score below 0.9.
# Test: CCTE_Padilla_ZF_Score.General: CCTE's 144 Hour Post-fertilization zebrafish Assay Score for General Malformation, Padilla Lab (AID 2284411)
# Experimental: CCTE_Padilla_ZF_Phenotype_Score is a whole embryo, multiplexed assay using zebrafish ova exposed for 144 hours post fertilization on a 96-well plate.CCTE_Padilla_ZF_Score.General is one of one assay component(s) measured or calculated from the CCTE_Padilla_ZF_Phenotype_Score assay. It is designed to make measurements of zebrafish development as detected with brightfield microscopy of developing zebrafish embryos.Data from the assay component CCTE_Padilla_ZF_Score.General was analyzed into 1 assay endpoints. This assay endpoint, CCTE_Padilla_ZF_Score.General, was analyzed in the positive analysis fitting direction relative to DMSO as the negative control and baseline of activity. Using a type of viability reporter, gain-of-signal activity can be used to understand changes in developmentals as they relate to the whole embryo. To generalize the intended target to other relatable targets, this assay endpoint is annotated to the zebrafish development intended target family, where the subfamily is embryonic morphogenesis.
# Zebrafish husbandry: Wild type adult zebrafish (Danio rerio; undefined outbred stock obtained from Aquatic Research Organisms, Hampton, NH, 03842) were housed in an AAALAC-approved animal facility at 28C with a 14:10 h light: dark cycle (lights on at 08:30 h). Adult fish (2-3 females per male; density = 15-20 adults per tank) were kept in one of several 9-liter (L) flow-through colony tanks (Aquaneering Inc., San Diego, CA). All adults in a colony tank were placed in a 2 L (static) breeding tank (Aquatic Habitats, Apopka, FL) one hour prior to light onset. Typically, adults from two to three colony tanks were mated on the same day. Two hours after light onset the adults were returned to the colony tank. All embryos were gathered from each breeder tank, pooled, and placed in a 28C water bath for 2 h, followed by two washes with 0.06% bleach (v/v) in 10% Hanks' Balanced Salt Solution (13.7 mM NaCl 0.54 mM KCl, 25 uM Na2HPO4, 130 uM CaCl2 100 um MgSO4 and 420 um NaHCO3,), hereafter referred to as Hanks' solution, for 5 min in order to remove any residual bacteria or fungi. Immediately following washing, the embryos were examined, and healthy embryos were separated from dead or unfertilized eggs and moved into fresh Hanks'. Chemical exposures: Zebrafish embryos were exposed in 96-well plates. Between 6- and 8-hours post fertilization (hpf), healthy embryos (with chorions) were transferred, one embryo per well, into 96 well (0.5 mL) microtiter plates (Cell Culture-Treated, Flat-Bottom Microplate 96 well [Corning Costar, Kennebunk, ME; Cat 09-761-145]) filled with 200 uL of Hanks' solution. A random number generator was used to assign the order in which the rows of embryos were plated in 96 well plates each week. After plating, the embryos were dosed with 0.8 uL of the chemical dosing solution then immediately sealed with AlumaSeal II (Excel Scientific Inc, Victorville, CA) to prevent volatilization of the chemicals, and then placed in a leakproof secondary container. These containers were placed in an incubator maintained on a 14:10 h light: dark cycle at 26C for rearing. On 5 dpf, live larvae were gently moved out of the plate with test chemicals and into a new 96 well mesh plate (Millipore Corp., Bedford, MA) with just the Hanks' solution. Once within the mesh well plate, the animals were rinsed with 400 uL of fresh Hanks' three times, and then the plates were covered with a non-adhesive material (Microseal A, BioRad, Hercules, CA), plate lid added, and then plate sides wrapped in Parafilm (PM992, Bermis Company, Neenah, WI), and returned to the incubator. […]
SMILES,outcome,AC50
OCC(F)(F)C(F)(F)C(F)(F)C(F)(F)C(F)(F)C(F)(F)C(F)(F)C(F)(F)C(F)(F)C(F)(F)C(F)(F)F,inactive,–
FC(F)=C(F)C(F)(F)C(F)(F)C(F)(F)C(F)F,inactive,–
O=C(O)C(F)(F)OC(F)(F)C(F)(F)OC(F)(F)C(F)(F)OC(F)(F)C(F)(F)C(F)(F)C(F)(F)F,–,2.18 µM (active)
C=CC(C)(CCC=C(C)C)OC(C)=O (stereo not given),inactive,–
O=P(O)(O)CCC(F)(F)C(F)(F)C(F)(F)C(F)(F)C(F)(F)C(F)(F)F,inactive,–
CN(CCO)S(=O)(=O)C(F)(F)C(F)(F)C(F)(F)C(F)(F)C(F)(F)C(F)(F)C(F)(F)C(F)(F)F,inactive,–
O=C(O)CCC(F)(F)C(F)(F)C(F)(F)C(F)(F)C(F)(F)C(F)(F)F,inactive,–
FC(F)(F)C1(F)C(F)(F)C(F)(F)C(F)(F)C1(F)F,inactive,–
CCCCCCCCCCCCCCCCCC[N+](C)(C)Cc1ccccc1,inactive,–
FC(OC(F)(F)C(F)(F)C(F)(F)F)C(F)(F)F (stereo not given),inactive,–
FC(F)(F)N1C(F)(F)C(F)(F)OC(F)(F)C1(F)F,inactive,–
FC1(F)C=CC(F)(F)C1(F)F,inactive,–
O=C1c2ccc(O)c(O)c2C(=O)c2c(O)ccc(O)c21,inactive,–
C=CC(=O)OCCC(F)(F)C(F)(F)C(F)(F)C(F)(F)C(F)(F)C(F)(F)C(F)(F)C(F)(F)F,inactive,–
O=C1OC(=O)C(F)(F)C1(F)F,inactive,–
OCCN1CN(CCO)CN(CCO)C1,inactive,–
O=C(OC(=O)C(F)(F)C(F)(F)F)C(F)(F)C(F)(F)F,inactive,–
O=C(O)CCC(F)(F)C(F)(F)C(F)(F)C(F)(F)C(F)(F)F,–,10.7 µM (active)
NC(C(F)(F)F)C(F)(F)F,inactive,–
COC(=O)C(F)(F)C(F)(F)C(F)(F)C(F)(F)C(F)(F)F,inactive,–
FC(F)(F)C1(F)C(F)(F)C(F)(F)C(F)(F)C(F)(C(F)(F)F)C1(F)F (stereo not given),inactive,–
COC1=CC(=O)C[C@@H](C)[C@]12Oc1c(Cl)c(OC)cc(OC)c1C2=O,inactive,–
O=C(F)C(F)(F)C(F)(F)C(F)(F)C(=O)F,inactive,–
FCOC(C(F)(F)F)C(F)(F)F,inactive,–
O=C(CC(=O)C(F)(F)C(F)(F)C(F)(F)F)c1cccs1,inactive,–
CC(C)(c1ccc(Oc2ccc(N)cc2)cc1)c1ccc(Oc2ccc(N)cc2)cc1,inactive,–
O=CC(F)(F)C(F)(F)C(F)(F)C(F)F,inactive,–
O=P(O)(O)CCC(F)(F)C(F)(F)C(F)(F)C(F)(F)C(F)(F)C(F)(F)C(F)(F)C(F)(F)F,–,1.78 µM (active)
C=CC(F)(F)C(F)(F)C(F)(F)C(F)(F)F,inactive,–
O=CC(F)(F)C(F)(F)C(F)(F)F,–,79.6 µM (active)
